Test results published in PubChem BioAssay (NCI).
Compounds without any hit were thinned out: in the full panel of roughly 83,000, 20% have a hit.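 Interpretation: 100, growth as untreated; towards 0, rising growth inhibition; 0, no net growth; 0 to -100, cell death. Compounds scoring below 10 were considered active.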 Active and inactive are the calls of the source.

Experiments:
Test in all cases: NCI-60 one-dose screen, 48 h (100 = growth as untreated, 0 = no growth, -100 = all killed)
Conditions in all cases: 10 µM
NCI-H23 lung = test system: NCI-H23 lung
NCI-H226 lung = test system: NCI-H226 lung
NCI-H322M lung = test system: NCI-H322M lung
HOP-62 NSCLC = test system: HOP-62 NSCLC
NCI-H460 lung = test system: NCI-H460 lung
HOP-92 NSCLC = test system: HOP-92 NSCLC
NCI-H522 lung = test system: NCI-H522 lung
A549/ATCC NSCLC = test system: A549/ATCC NSCLC
786-0 renal = test system: 786-0 renal
COLO 205 colon = test system: COLO 205 colon

Measured: growth

CC(=O)OCC1OC(OC2=C(CC=C(C)C)C(=O)c3ccccc3C2=O)C(OC(C)=O)C(OC(C)=O)C1OC(C)=O (stereo unspecified)
active: HOP-92 NSCLC -3.11%
inactive: NCI-H23 lung 23.3% | NCI-H226 lung 57.1% | NCI-H322M lung 77.5% | HOP-62 NSCLC 94.5% | NCI-H460 lung 34.6% | NCI-H522 lung 22.3% | A549/ATCC NSCLC 79.5% | 786-0 renal 88.9% | COLO 205 colon 66%

OCCN(CCO)C(=S)S
inactive: NCI-H23 lung 102% | NCI-H226 lung 103% | NCI-H322M lung 103% | HOP-62 NSCLC 108% | NCI-H460 lung 112% | HOP-92 NSCLC 109% | NCI-H522 lung 101% | A549/ATCC NSCLC 94% | 786-0 renal 101% | COLO 205 colon 114%

COc1cc(OC)c2ccc(=O)oc2c1
inactive: NCI-H23 lung 101% | NCI-H226 lung 114% | NCI-H322M lung 107% | HOP-62 NSCLC 101% | NCI-H460 lung 104% | HOP-92 NSCLC 98.3% | NCI-H522 lung 116% | A549/ATCC NSCLC 97% | 786-0 renal 105% | COLO 205 colon 107%

Cc1ccc(N)cc1[N+](=O)[O-]
inactive: NCI-H23 lung 97.1% | NCI-H226 lung 114% | NCI-H322M lung 129% | HOP-62 NSCLC 99.5% | NCI-H460 lung 109% | HOP-92 NSCLC 90% | NCI-H522 lung 94.5% | A549/ATCC NSCLC 100% | 786-0 renal 108% | COLO 205 colon 110%

CCOC(=O)C(=O)C=P(c1ccccc1)(c1ccccc1)c1ccccc1
inactive: NCI-H23 lung 99.4% | NCI-H226 lung 108% | NCI-H322M lung 98.2% | HOP-62 NSCLC 98.1% | NCI-H460 lung 103% | HOP-92 NSCLC 96.5% | NCI-H522 lung 90.1% | A549/ATCC NSCLC 100% | 786-0 renal 101% | COLO 205 colon 110%

COC(=O)/C=C\C(=O)OC
inactive: NCI-H23 lung 106% | NCI-H226 lung 114% | NCI-H322M lung 125% | HOP-62 NSCLC 113% | NCI-H460 lung 111% | HOP-92 NSCLC 95.4% | NCI-H522 lung 89.2% | A549/ATCC NSCLC 100% | 786-0 renal 103% | COLO 205 colon 118%

Oc1ccccc1-c1nnco1
inactive: NCI-H23 lung 94.9% | NCI-H226 lung 93.1% | NCI-H322M lung 89.9% | HOP-62 NSCLC 81.5% | NCI-H460 lung 104% | HOP-92 NSCLC 97% | NCI-H522 lung 91% | A549/ATCC NSCLC 98.9% | 786-0 renal 90.6% | COLO 205 colon 103%

CC(=O)CC(=O)N(C)C
inactive: NCI-H23 lung 102% | NCI-H226 lung 94.5% | NCI-H322M lung 101% | HOP-62 NSCLC 98.8% | NCI-H460 lung 104% | HOP-92 NSCLC 81.8% | NCI-H522 lung 88.5% | A549/ATCC NSCLC 101% | 786-0 renal 97.8% | COLO 205 colon 115%

CC1Cc2ccccc2O1 (stereo unspecified)
inactive: NCI-H23 lung 98.6% | NCI-H226 lung 107% | NCI-H322M lung 131% | HOP-62 NSCLC 108% | NCI-H460 lung 109% | HOP-92 NSCLC 109% | NCI-H522 lung 114% | A549/ATCC NSCLC 103% | 786-0 renal 109% | COLO 205 colon 110%

CC(=O)OCCC(C)CCC=C(C)C (stereo unspecified)
inactive: NCI-H23 lung 105% | NCI-H226 lung 105% | NCI-H322M lung 114% | HOP-62 NSCLC 108% | NCI-H460 lung 104% | HOP-92 NSCLC 98.8% | NCI-H522 lung 92.7% | A549/ATCC NSCLC 101% | 786-0 renal 108% | COLO 205 colon 114%

CC(C)NC(=O)OCc1c(COC(=O)NC(C)C)c(-c2ccc(Cl)c(Cl)c2)n2c1SCC2
active: NCI-H226 lung -43.7%
inactive: NCI-H23 lung 38.6% | NCI-H322M lung 51.4% | HOP-62 NSCLC 28.7% | NCI-H460 lung 13.3% | HOP-92 NSCLC 50.8% | NCI-H522 lung 32% | A549/ATCC NSCLC 55.3% | 786-0 renal 19% | COLO 205 colon 53.6%

c1c(-c2cc(C3CC3)[nH]n2)n[nH]c1C1CC1
inactive: NCI-H23 lung 94.3% | NCI-H226 lung 95.2% | NCI-H322M lung 94.8% | HOP-62 NSCLC 98.6% | NCI-H460 lung 83.4% | HOP-92 NSCLC 89% | NCI-H522 lung 79% | A549/ATCC NSCLC 88.8% | 786-0 renal 94.3% | COLO 205 colon 102%

c1ccc(Sc2ccccc2)cc1
inactive: NCI-H23 lung 105% | NCI-H226 lung 103% | NCI-H322M lung 118% | HOP-62 NSCLC 104% | NCI-H460 lung 106% | HOP-92 NSCLC 90.9% | NCI-H522 lung 139% | A549/ATCC NSCLC 96.6% | 786-0 renal 113% | COLO 205 colon 115%

Nc1ccc(C(=O)c2ccc(N)c(Br)c2)cc1Br
active: NCI-H460 lung -0.543% | NCI-H522 lung -36.1% | COLO 205 colon -30.6%
inactive: NCI-H23 lung 44.4% | NCI-H226 lung 65.3% | NCI-H322M lung 65.5% | HOP-62 NSCLC 29.5% | HOP-92 NSCLC 34.7% | A549/ATCC NSCLC 17.9% | 786-0 renal 34%

CC(C)C(C#N)(C(C)C)C(C)C
inactive: NCI-H23 lung 104% | NCI-H226 lung 104% | NCI-H322M lung 107% | HOP-62 NSCLC 101% | NCI-H460 lung 102% | HOP-92 NSCLC 95.5% | NCI-H522 lung 92% | A549/ATCC NSCLC 97.1% | 786-0 renal 113% | COLO 205 colon 109%

C=C1CC/C=C(\C)C(=O)C[C@@H]2[C@@H]1CC2(C)C
inactive: NCI-H23 lung 107% | NCI-H226 lung 107% | NCI-H322M lung 119% | HOP-62 NSCLC 119% | NCI-H460 lung 107% | HOP-92 NSCLC 88.4% | NCI-H522 lung 85.3% | A549/ATCC NSCLC 109% | 786-0 renal 104% | COLO 205 colon 110%

COS(=O)(=O)c1ccc(Br)cc1
inactive: NCI-H23 lung 97.6% | NCI-H226 lung 101% | NCI-H322M lung 118% | HOP-62 NSCLC 95.6% | NCI-H460 lung 115% | HOP-92 NSCLC 98.1% | NCI-H522 lung 104% | A549/ATCC NSCLC 103% | 786-0 renal 111% | COLO 205 colon 104%

N=c1c(C(=O)OCc2ccccc2)ncc(CCl)n1O
inactive: NCI-H23 lung 100% | NCI-H226 lung 92.9% | NCI-H322M lung 98.6% | HOP-62 NSCLC 95.7% | NCI-H460 lung 99.4% | HOP-92 NSCLC 97.3% | A549/ATCC NSCLC 101% | 786-0 renal 81.6% | COLO 205 colon 116%
active: NCI-H522 lung -43.4%

CCOC(=O)c1[nH]c(C)c(C(=O)O)c1C
inactive: NCI-H23 lung 109% | NCI-H226 lung 101% | NCI-H322M lung 91.8% | HOP-62 NSCLC 111% | NCI-H460 lung 110% | HOP-92 NSCLC 104% | NCI-H522 lung 90.4% | A549/ATCC NSCLC 76.2% | 786-0 renal 110% | COLO 205 colon 112%

O=C(c1ccc(O)cc1)c1ccc(O)cc1
inactive: NCI-H23 lung 106% | NCI-H226 lung 98.1% | NCI-H322M lung 95.3% | HOP-62 NSCLC 97.8% | NCI-H460 lung 108% | HOP-92 NSCLC 98% | NCI-H522 lung 95.8% | A549/ATCC NSCLC 96.9% | 786-0 renal 98.8% | COLO 205 colon 108%

CN(C)c1ccc(CNC(C(=O)c2ccccc2)c2ccccc2)cc1 (stereo unspecified)
inactive: NCI-H23 lung 98.5% | NCI-H226 lung 101% | NCI-H322M lung 92.8% | HOP-62 NSCLC 75.5% | NCI-H460 lung 110% | HOP-92 NSCLC 78.9% | NCI-H522 lung 85.4% | 786-0 renal 109% | COLO 205 colon 113%

Nc1ccccc1C(=O)Nc1ccc(Cl)cc1Cl
inactive: NCI-H23 lung 92.6% | NCI-H226 lung 96.1% | NCI-H322M lung 106% | HOP-62 NSCLC 86.6% | NCI-H460 lung 104% | HOP-92 NSCLC 67.2% | NCI-H522 lung 78.5% | 786-0 renal 107%

COC(=O)c1cc(-c2ccc(Cl)c(Cl)c2)[nH]c(=O)c1C#N
inactive: NCI-H23 lung 107% | NCI-H226 lung 94.6% | NCI-H322M lung 95.4% | HOP-62 NSCLC 95.5% | NCI-H460 lung 109% | HOP-92 NSCLC 91.4% | NCI-H522 lung 97.6% | A549/ATCC NSCLC 101% | 786-0 renal 91.7% | COLO 205 colon 114%

CCN(CC)CCCC(C)Nc1ccnc(/C=C/c2ccc(Cl)cc2)c1 (stereo unspecified)
inactive: NCI-H23 lung 67.4% | NCI-H226 lung 62.6% | NCI-H322M lung 21.3% | HOP-62 NSCLC 38.4% | 786-0 renal 45.2%
active: NCI-H460 lung 9.3% | HOP-92 NSCLC -19.8% | NCI-H522 lung -38.6% | A549/ATCC NSCLC 9.38% | COLO 205 colon -64.4%

Nc1nc(N)c2cc(S(=O)(=O)c3cccc(C(F)(F)F)c3)ccc2n1
inactive: NCI-H23 lung 53.5% | NCI-H226 lung 69.2% | NCI-H322M lung 52.1% | HOP-62 NSCLC 76.6% | NCI-H460 lung 16.8% | HOP-92 NSCLC 55.7% | NCI-H522 lung 63.9% | A549/ATCC NSCLC 15.9% | 786-0 renal 38.1% | COLO 205 colon 62.5%

CC1(c2ccccc2)NC(=O)NC1=O (stereo unspecified)
inactive: NCI-H23 lung 116% | NCI-H226 lung 98.3% | NCI-H322M lung 97.2% | HOP-62 NSCLC 111% | NCI-H460 lung 118% | HOP-92 NSCLC 100% | NCI-H522 lung 99.4% | A549/ATCC NSCLC 96.5% | COLO 205 colon 130%

Cc1cc2nc(CC(=O)c3cccc([N+](=O)[O-])c3)c(=O)[nH]c2cc1C
inactive: NCI-H23 lung 80.3% | NCI-H226 lung 90.7% | NCI-H322M lung 93.8% | HOP-62 NSCLC 101% | NCI-H460 lung 87.6% | HOP-92 NSCLC 74.9% | NCI-H522 lung 70.4% | A549/ATCC NSCLC 97.9% | 786-0 renal 85.5% | COLO 205 colon 110%

CS(=O)CC1=NC(=N)N=C1CS(C)=O (stereo unspecified)
inactive: NCI-H23 lung 100% | NCI-H226 lung 102% | NCI-H322M lung 101% | HOP-62 NSCLC 100% | NCI-H460 lung 106% | HOP-92 NSCLC 103% | NCI-H522 lung 99.9% | A549/ATCC NSCLC 97.5% | 786-0 renal 102% | COLO 205 colon 117%

COc1cc2cc(OC(C)=O)c3cc4c(cc3c2c(OC)c1OC)OCO4
inactive: NCI-H23 lung 91.9% | NCI-H226 lung 94.7% | NCI-H322M lung 95.4% | HOP-62 NSCLC 91.5% | NCI-H460 lung 103% | HOP-92 NSCLC 96.3% | NCI-H522 lung 97.6% | A549/ATCC NSCLC 106% | 786-0 renal 106% | COLO 205 colon 106%

Oc1ccc(N=Nc2ccc(Br)cc2)c(O)c1
inactive: NCI-H23 lung 19.6% | NCI-H226 lung 83.6% | NCI-H322M lung 67% | HOP-62 NSCLC 27.5% | HOP-92 NSCLC 64.3% | A549/ATCC NSCLC 12.5% | 786-0 renal 15.6% | COLO 205 colon 129%
active: NCI-H460 lung 8.13% | NCI-H522 lung -32.1%
